Bioassay records: PubChem, National Center for Advancing Translational Sciences (NCATS)
BAZ2B inh: BAZ2B (human) inhibition. 360,000 compounds, 4.4% hits. Q9UIF8. AID 504333. Potency, µM (highest dose often 114 µM), for the others: at the top dose activity change, negative = inhibition, most hits filed as inhibitors. AlphaScreen BAZ2B-H3K14Ac peptide displacement; also: % is scaled to controls: 0 for no effect and ±100 for the full control effect; nearly all actives have a fitted effect of over 60% in size
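AlphaScreen displacement: compounds (up to 110uM) incubated 30 min at room temperature with a preformed 50 nM BAZ2B/50 nM biotinylated H3K14Ac peptide complex in PBS pH 7.4 with Tween-20. Donor and acceptor beads at 10 ug/mL final added, 20 min light-protected before reading.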
JMJD2A Tudor inh: blocks the human JMJD2A Tudor domain. Potency, µM (doses to about 114 µM), for the others: top-dose activity change, negative = inhibition, actives largely listed as inhibitors. AlphaScreen JMJD2A-Tudor / H3K4me3 peptide binding. 390,000 compounds, 4.4% hits; also: % is scaled to controls: 0 for no effect and ±100 for the full control effect; nearly all actives have a fitted effect of over 50% in size
Sfp inh: blocks B. subtilis Sfp PPTase activity; Potency, µM, for inactives: largest response in the series, negative = inhibition, hits mostly inhibitors; AID 1490; Q9F4F7; 310,000 compounds, 3.5% hits; Biochemical Sfp PPTase activity, qHTS;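 also: the enzyme is Sfp with the accession as filed and its product quenches rhodamine fluorescence; 0% = enzyme reaction without inhibitor and -100% = no enzyme wells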
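Compounds were incubated with enzyme (final 15 nM) for 15 min at room temperature before substrate addition started the reaction. Fluorescence at 525 nm excitation, 598 nm emission was recorded immediately and after 30 minutes.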
HP1b binding inh: blocks HP1-beta chromodomain binding to methylated histone tails; P83916; AlphaScreen HP1-beta / biotin-H3K9me3 peptide binding; Potency, µM (top dose mostly 114 µM), for the others: at the highest dose activity change, negative = inhibition, usual class: inhibitors; 390,000 compounds, 0.56% hits; AID 540317; also: nearly all actives have a fitted effect of over 70% in size
Target sequence (P83916 whole entry, looked up): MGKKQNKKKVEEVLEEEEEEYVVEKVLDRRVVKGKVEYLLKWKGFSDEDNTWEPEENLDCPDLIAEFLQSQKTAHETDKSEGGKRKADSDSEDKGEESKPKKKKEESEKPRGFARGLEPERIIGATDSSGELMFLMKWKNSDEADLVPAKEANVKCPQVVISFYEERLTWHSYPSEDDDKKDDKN
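Compound inhibition of the preformed complex between 50 nM HP1-beta and 50 nM biotinylated H3K9me3 peptide was read by AlphaScreen. Buffer was PBS pH 7.4 with 0.01% Tween-20. Incubations ran 30 min at room temperature, with 10 ug/mL donor/acceptor beads.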
L3MBTL1 block: inhibitors of human L3MBTL1; Q9Y468; AlphaScreen L3MBTL1–H3K9me1 peptide binding; Potency, µM (doses to about 57.1 µM), inactives show top-dose activity, negative = inhibition, most hits filed as inhibitors; 230,000 compounds, 0.66% hits; AID 485360; also: % is scaled to controls: 0 for no effect and ±100 for the full control effect; nearly all actives have a fitted effect of over 60% in size
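L3MBTL1 50 nM + b-AHA-H3(1-15)K9me1 75 nM, 30 min RT; compound added, 30 min RT; streptavidin donor/Ni-chelate acceptor beads 10 ug/mL each final, 30 min RT dark; AlphaScreen read.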
G9a block: G9a (human) methyltransferase inhibition. Q96KQ7. G9a H3K9 monomethylation, AlphaScreen, 2 h. Potency, µM (series often up to 102 µM), inactives show top-dose activity, negative = inhibition, usual class: inhibitors. 350,000 compounds, 8.8% hits. AID 504332; also: % is scaled to controls: 0 for no effect and ±100 for the full control effect; nearly all actives have a fitted effect of over 75% in size
Target sequence (Q96KQ7 913-1193 limits assumed): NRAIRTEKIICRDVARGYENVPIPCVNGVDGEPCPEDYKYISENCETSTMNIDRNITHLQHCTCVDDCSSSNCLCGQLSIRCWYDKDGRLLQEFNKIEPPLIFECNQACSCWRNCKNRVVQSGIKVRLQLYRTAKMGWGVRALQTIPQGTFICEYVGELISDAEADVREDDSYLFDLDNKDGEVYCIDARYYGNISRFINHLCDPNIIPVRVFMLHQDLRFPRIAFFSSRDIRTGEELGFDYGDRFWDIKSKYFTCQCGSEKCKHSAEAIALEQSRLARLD
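Enzyme 20 nM + cpd, 15 min RT; add b-H3K9 pep 500 nM / SAM 20 uM; 2 h RT; anti-H3K9me1 Ab 0.5 ug/mL + SA donor / anti-rabbit acceptor beads 20 ug/mL each, 10 min; AlphaScreen read.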
* marks the source's active call; other numbers are inactive results; u = inconclusive; x = no result given; [ ] = dose if it differs, or a comment. This is a sample that favours compounds with a hit; in the whole collection about 12% have one here. Calls follow the shape of the dose curve; as a rule, active = well fitted curve in the direction sought with a large enough effect; inconclusive = small, poorly fitted or top-dose-only effect, or another doubt; inactive = no such curve, though single readings can be large; an effect the other way counts as inactive or inconclusive. Potency is read from the fitted curve at half-maximal effect.

SMILES	BAZ2B inh	JMJD2A Tudor inh	Sfp inh	HP1b binding inh	L3MBTL1 block	G9a block
Cc1cccc(CNC(=O)c2cccc(NC(=O)N3CCSc4ncccc43)c2)c1	-20%	3%	x	44%	x	0%[59 µM]
Cc1c(C(=O)N2CCN(C/C=C/c3ccccc3)CC2)oc2c(F)cccc12	u	-35%	x	-3%	-19%	5%[2.33 µM]
CC(C)(C)NC(=S)NC(=O)C12CCC3CC(CC(C3)C1)C2	71µM*	u	3%	3%	-7%	-34%
Cc1nc2ccccc2n1CC(=O)c1ccc(O)c(O)c1	u	u	x	22%	-8%	-14%[2.33 µM]
CS(=O)(=O)c1ccc(Cl)c(NC(=O)C2CC(=O)N(Cc3ccccc3)C2)c1 (stereo not drawn)	u	89µM*	9%	-24%	x	15%[59 µM]
CC(C)CN(C(=O)CN(C)C(=O)c1ccco1)c1c(N)n(CC(C)C)c(=O)[nH]c1=O	15%	-1%	x	19%	2%	50µM*
O=C(O)c1cccc2c1-c1ccccc1/C2=N\Nc1ccccc1	-31%	u	13µM*	22%	x	50µM*
CCN(CC)CCCn1c2c(c(SCC(=O)Nc3cc(OC)cc(OC)c3)nc1=O)CCC2	2%	-9%	x	33%	-2%	50µM*
Cc1c(C(=O)N(C)C2CCCCC2)sc2nc3ccc(N)cc3n12	x	x	16%	x	x	25µM*
CCOc1ccccc1-n1c(SCC(=O)Nc2ccccc2C(=O)O)nc2ccccc2c1=O	9%	-1%	-23%	24%	x	50µM*
O=C(CN1CCN(c2ccccc2F)CC1)Nc1ccccc1F	-14%	-14%	5%	36%	4%	50µM*
COc1ccc(NS(=O)(=O)c2coc(C(N)=O)c2)cc1Cl	5%	-6%	19%	58%	50%	-5%[59 µM]
COC(=O)C1CCN(C(=O)CSc2nc3ccc(OC)cc3[nH]2)CC1	2%	-9%	11%	21%	25%	50µM*
Cc1ccc(Cn2ncc3c(NCCN(C)C)ncnc32)cc1	-4%	-22%	9%	17%	x	50µM*
CCC(=O)Nc1ccc(F)c(Cl)c1	-12%	-8%	3%	15%	9%	u
CCOc1ccc(-c2ccc(NS(=O)(=O)c3cc(C)c(C)cc3C)cc2)nn1	-14%	-25%	x	11%[57 µM]	x	-28%[59 µM]
O=C(C1CC1)N1CCc2cc(Br)cc(S(=O)(=O)NCc3ccccn3)c21	8%	2.8µM*	-1%	23%	x	-47%[12.7 µM]
COc1cccc(C(=O)CN2C3=NCCCN3c3ccccc32)c1	7%	-15%	12%	20%	-2%	u
COC(=O)[C@@]1(Cc2ccc(F)cc2)[C@H]2c3cc(C(=O)N(C)C)n(Cc4cccc5ccccc45)c3C[C@H]2CN1C(=O)c1ccccc1	x	x	9%	x	x	x
CCCC(=O)NC(=S)Nc1ccccc1C(=O)OC	9%[57.1 µM]	-16%[11.4 µM]	u	-8%	-2%	40µM*
O=C(Nc1ccc(S(=O)(=O)Nc2cnc3ccccc3n2)cc1)c1ccc(Br)o1	0%	-18%	17%	16%	-3%	45µM*
Cc1ccc(-c2cc(-c3ccccc3Cl)c(C#N)c(N)n2)o1	u	u	11µM*	u	16%	u
COC(=O)c1ccc2c(c1)NC(=O)CS2	-20%	-11%	-12%	-4%	1%	40µM*
COc1cccc(C2C(C#N)=C(NC(=O)NCc3ccccc3)Oc3ccc4ccccc4c32)c1 (stereo not drawn)	x	-10%	x	x	x	x
CCOc1ccc2c(c1)-c1c(ssc1=S)C(C)(C)N2C	10µM*	11µM*	-23%	2µM*	x	4µM*
SMILES	BAZ2B inh	JMJD2A Tudor inh	Sfp inh	HP1b binding inh	L3MBTL1 block	G9a block
O=C(COC(=O)c1ccc(F)cc1Cl)NC1CCS(=O)(=O)C1 (stereo not drawn)	10%	5%	x	39%	-2%	15%[2.33 µM]
Cc1ccnc(S(=O)(=O)Cc2ccc([N+](=O)[O-])cc2)n1	-7%	2%	-4%	79%	x	9%
CCCCCCCCCCCCCCCCOCC(CO)OC(C)=O (stereo not drawn)	x	x	13%	x	x	24%[59 µM]
Cn1c(CN2CCCC2)nc2cc(NC(=O)Nc3ccccc3)ccc21	-9%	-20%	1%	5%	x	-19%[12.7 µM]
CCN(CC)CCNc1nc(-c2cccs2)c(CC(=O)O)s1	20µM*	5.6µM*	56µM*	u	2%	8.9µM*
COc1ccccc1N(C(=O)Cn1nnc(-c2ccc(C)o2)n1)C(C(=O)NC1CCCC1)c1ccncc1 (stereo not drawn)	-2%	-5%	3%	-1%	x	14%
CC(=NNC(=S)N1CCN(c2ccccn2)CC1)c1nccs1	x	13µM*	x	u	x	x
Cc1ccc(F)cc1NC(=O)CSCc1nc2sc(C)c(C)c2c(=O)[nH]1	-2%	-22%	x	12%	5%	40µM*
CC(C)(C)OC(=O)N[C@@H](Cc1ccccc1)c1nnc(SCC(N)=O)o1	-10%	-22%	10%	39%	-6%	u
CC(=NNC(=S)Nc1ccc(C)cc1)c1ccccn1	x	79µM*	x	u	x	x
Cc1ccc2[nH]c3c(=O)n(CC(=O)N4CCCCC4)ncc3c2c1	8%[57.1 µM]	-1%	x	37%	x	-10%[59 µM]
COc1cc2c(cc1OC)CN(C(=O)c1ccco1)CC2	-15%	-5%	24%	39%	12%	-34%
CCCC(=O)N/N=C1\CS(=O)(=O)N(C)c2ccsc21	-39%	-9%	1%	4%	x	-14%
N#C/C(=N\Nc1ccccc1Cl)C(=O)c1ccccc1	u	-29%[57.1 µM]	12%	-21%	-22%	u
N#Cc1ccc(S(=O)(=O)N2CCN(c3nc(-c4cccs4)nc4ccccc34)CC2)cc1	x	-19%	x	23%	x	x
O=C(CNCCC1=CCCCC1)Nc1ccc(N2CCCCCC2)cc1	13µM*	20µM*	16µM*	16µM*	u	u
